Assay outcomes deposited in PubChem by National Center for Advancing Translational Sciences (NCATS).
An excerpt weighted towards active compounds, which were near 12% of everything screened.
G9a inh – qHTS Assay for Inhibitors of Histone Lysine Methyltransferase G9a; 8.8% of 350,000 active; G9a H3K9 monomethylation, AlphaScreen, 2 h; AID 504332, 2011; Potency, µM (highest dose often 102 µM), usual class: inhibitors; Histone-lysine N-methyltransferase EHMT2 (Homo sapiens), Q96KQ7; note: nearly all actives have a fitted effect of over 75% in size
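Signal arises when biotinylated H3K9 peptide, once monomethylated, bridges streptavidin donor and antibody-captured acceptor beads. Enzyme at 20 nM was preincubated 15 min with test compounds; peptide 500 nM and SAM 20 uM then reacted for 2 h.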
JMJD2A Tudor inh – qHTS Assay for Inhibitors of JMJD2A-Tudor Domain | Lysine-specific demethylase 4A (Homo sapiens), O75164 | AlphaScreen JMJD2A-Tudor / H3K4me3 peptide binding | Potency, µM (series often up to 114 µM), most hits filed as inhibitors | 4.4% of 390,000 active; note: nearly all actives have a fitted effect of over 50% in size
Sfp inh – qHTS Assay for Inhibitors of Bacillus subtilis Sfp phosphopantetheinyl transferase (PPTase); 4'-phosphopantetheinyl transferase ffp (Bacillus subtilis), Q9F4F7; Biochemical Sfp PPTase activity, qHTS; Potency, µM, actives largely listed as inhibitors; 3.5% of 310,000 active;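 note: the enzyme is Sfp with the accession as filed and its product quenches rhodamine fluorescence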
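Step 1, compound plus 15 nM Sfp-PPTase, 15 min, room temperature. Step 2, add rhodamine-CoA (5 uM) and BHQ-2-YbbR (12.5 uM). Step 3, read 525/598 nm fluorescence at 0 and 30 min.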
BAZ2B block – qHTS Assay for Inhibitors of BAZ2B. AID 504333, 2011. 4.4% of 360,000 active. AlphaScreen BAZ2B-H3K14Ac peptide displacement. Potency, µM (top dose mostly 114 µM), actives largely listed as inhibitors. Bromodomain adjacent to zinc finger domain protein 2B (Homo sapiens), Q9UIF8; note: nearly all actives have a fitted effect of over 60% in size
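Compounds, titrated to a top concentration of 110 uM, were incubated 30 min at room temperature with preformed BAZ2B/acetyl-K14 H3 peptide complex (50 nM each). Proximity signal was measured by AlphaScreen after 20 min with beads.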
HP1b binding inh – HTS for Inhibitors of HP1-beta Chromodomain Interactions with Methylated Histone Tails | Chromobox protein homolog 1 (Homo sapiens), P83916 | AlphaScreen HP1-beta / biotin-H3K9me3 peptide binding | Potency, µM (top dose mostly 114 µM), usual class: inhibitors | 0.56% of 390,000 active; note: nearly all actives have a fitted effect of over 70% in size
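Compound inhibition of the preformed complex between 50 nM HP1-beta and 50 nM biotinylated H3K9me3 peptide was read by AlphaScreen. Buffer was PBS pH 7.4 with 0.01% Tween-20. Incubations ran 30 min at room temperature, with 10 ug/mL donor/acceptor beads.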
TDP1 block – qHTS Assay for Inhibitors of Tyrosyl-DNA Phosphodiesterase (TDP1); recombinant TDP1, AlphaScreen DNA substrate cleavage; Potency, µM (titrated, usually from 130 µM), most hits filed as inhibitors; 0.28% of 350,000 active; AID 485290, 2010; note: nearly all actives have a fitted effect of over 40% in size
Target sequence (Q9NUW8 whole entry, looked up): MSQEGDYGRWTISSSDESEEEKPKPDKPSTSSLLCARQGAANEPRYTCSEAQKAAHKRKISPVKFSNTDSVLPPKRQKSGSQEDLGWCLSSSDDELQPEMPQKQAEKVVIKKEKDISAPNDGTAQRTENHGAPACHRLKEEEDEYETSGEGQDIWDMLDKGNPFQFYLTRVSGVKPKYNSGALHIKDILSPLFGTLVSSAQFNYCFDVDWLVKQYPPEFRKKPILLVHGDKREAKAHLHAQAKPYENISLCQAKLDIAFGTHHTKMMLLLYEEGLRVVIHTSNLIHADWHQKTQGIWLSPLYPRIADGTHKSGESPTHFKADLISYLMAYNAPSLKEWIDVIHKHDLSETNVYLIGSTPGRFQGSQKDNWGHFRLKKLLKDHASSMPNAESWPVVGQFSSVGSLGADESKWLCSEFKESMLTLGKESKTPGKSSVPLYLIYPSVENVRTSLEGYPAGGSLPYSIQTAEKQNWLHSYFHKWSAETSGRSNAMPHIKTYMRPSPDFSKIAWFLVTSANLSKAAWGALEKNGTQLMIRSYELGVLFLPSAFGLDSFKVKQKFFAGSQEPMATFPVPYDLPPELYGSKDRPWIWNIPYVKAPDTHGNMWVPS
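Compounds were preincubated with Tdp1 (1 nM final) for 15 min at room temperature before substrate (15 nM final) started a 5 min reaction; beads (10 ug/ml final) were then added for 10 min before AlphaScreen detection.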
A number is an active result; n = inactive; u = inconclusive; x = no result shown; ! = a repeat was not active; [ ] = remark or other dose. Calls come from the whole dose curve; as a rule, active = well fitted curve in the direction sought with a large enough effect; inconclusive = small, poorly fitted or top-dose-only effect, or another doubt; inactive = no such curve, though single readings can be large; an effect the other way counts as inactive or inconclusive.

SMILES	G9a inh	JMJD2A Tudor inh	Sfp inh	BAZ2B block	HP1b binding inh	TDP1 block
C/C(=N\NC(N)=S)C1(C)CC2(CC(C)(C)OC2=O)C(=O)O1 (centres undefined)	n	n	n	n	n	n
CCCCN1C(=O)c2[nH]nc(-c3ccccc3O)c2C1c1cc(Br)c(O)c(OC)c1 (centres undefined)	u	u	x	n	n	n
CC(=O)Nc1ccc(C2NC(C(=O)O)CCC2C)cc1 (centres undefined)	x	x	n	x	x	n[21 µM]
CC[C@H](C)[C@H](NC(=O)[C@@H]1CCCN1C(=O)[C@H](Cc1cnc[nH]1)NC(=O)[C@H](CCCCNC(=O)[C@H](CCCN=C(N)N)NC(=O)OCc1ccccc1)NC(=O)[C@H](Cc1ccc(O)cc1)NC(=O)c1cccnc1)C(=O)O	x	x	n	x	x	n
CCOc1cc(C(=O)NCc2ccc(-c3nc4ccccc4o3)cc2)cc(OCC)c1OCC	28µM	n	n	n	n	n
COc1ccc(N2C(=O)CC(N(CCc3ccccc3)C(=O)c3ccccc3)C2=O)cc1 (centres undefined)	u	n	n	n	n	n
COc1ccc(C(=O)NC(=S)N2CCNC(=O)C2)cc1Br	x	35µM	n	u	n	n
Cc1ccc(S(=O)(=O)N2C(=O)C(c3ccccc3)SC2=Nc2ccccc2)cc1 (centres undefined)	7.9µM	n	20µM	n	u	n
CN(c1ccc(C(=O)N/N=C/c2cccc([N+](=O)[O-])c2)cc1)S(=O)(=O)c1ccccc1	n	n	n	n	n	x
CCCCc1nc2sc3c(=O)[nH]c(=S)[nH]c3c2c2c1CCC2	x	20µM	x	x	n	x
Cc1ccc(/C=N/NC(=O)c2ccccc2OCc2cccc(Br)c2)o1	25µM	n	n	n	u	n
COc1ccc(C2=CC(c3c(C)nn(-c4ccccc4)c3Cl)n3nnnc3N2)cc1OC (centres undefined)	45µM	u	n	n	n	n
CC(=O)OCC1=C(C(=O)O)N2C(=O)C(NC(=O)c3ccc(COc4c(C)cccc4Cl)o3)C2SC1 (centres undefined)	44.7µM	u	63.1µM	u	n	u
COc1ccc(NC(=O)CN(C)C(=O)c2cc3c(s2)CCC(C)C3)cc1 (centres undefined)	n	n	n	n	n	n
CCOc1cc(C(=S)N2CCCCC2)ccc1OS(=O)(=O)c1ccc(Cl)cc1	n	n	n	n	n	n
Cc1ccc(CN2CCCn3nc(C(=O)NCc4ccc(N(C)C)cc4)cc3C2=O)cc1	14.1µM	u	x	u	n	n
CCN(CC)c1ccc(N=C2C=CC(=O)C=C2NC(C)=O)cc1	x	10µM	x	x	25.1µM	x
Cc1sc(NC(=O)c2ccco2)c(C(c2ccc(F)cc2)N2CCN(C)CC2)c1C (centres undefined)	44.7µM	56.2µM	n	50.1µM	u	n
COc1ccc(NC(=O)CSc2nnc(Cc3cccn3C)n2-c2ccc(F)cc2)cc1	71µM	n	n	u	n	n
CC(=O)NC1C(=O)N(CCN2CCOCC2)c2ccc(Br)cc21 (centres undefined)	3.2µM	8.9µM	u	10µM	u	x
COC(=O)CC1(C(=O)OC)Oc2ccc(Br)cc2C(=O)N1c1cc(Cl)c(Cl)cc1Cl (centres undefined)	x	n	n	n	n	n
Cn1nnnc1SCCNCc1cccc2ccccc12	50µM	n	n	n	n	n
COc1ccc2nc(C)cc(Sc3nc4ccccc4s3)c2c1	14µM	79µM	u	n	n	n
CN1C(=O)/C(=C\c2cc(N=Nc3ccccc3)ccc2O)SC1=S	8.9µM	40µM	n	3.5µM	n	n
COc1cccc2c3cccc(OC)c3c3[nH]cnc3c12	x	n	x	x	n	x
SMILES	G9a inh	JMJD2A Tudor inh	Sfp inh	BAZ2B block	HP1b binding inh	TDP1 block
Cc1nn(-c2ccccc2)c(C)c1C=O	n	n	n	n	n	n
CCn1c(SCC(=O)OC)nc2cc(S(=O)(=O)N3CCOCC3)ccc21	n	n	x	n	n	x
CN(C)S(=O)(=O)N1CCC(n2nccc2NC(=O)CCCc2ccccc2)CC1	n	n	n	n	n	n
O=c1[nH]c(/C=C\c2ccc(O)c(Cl)c2)nc(O)c1[N+](=O)[O-]	50µM	n	n	n	n	x
N#Cc1ccc(CN2CCC3(CC2)CCN(C(=O)c2csnn2)CC3)cc1	n[12.7 µM]	x	n	x	x	x
Cc1nn(-c2ccccc2)c(N)c1N=Nc1ccc2ccccc2c1	40µM	40µM	u	13µM	u	n
COc1ccc(CNS(=O)(=O)c2csc(C(N)=O)c2)cc1OC	n	32µM!	n	n	n	n
CCn1c(SCC(=O)NNC(=S)Nc2ccc(C)cc2)nnc1-c1ccc(Cl)cc1	10µM	n	n	n	n	n
COc1ccc(OC)c(NS(=O)(=O)c2c(C)nc3sccn3c2=O)c1	n	n	n	n	n	x
Cc1csc(SCc2ccc(C(=O)O)cc2)n1	45µM	n	n	n	n	n
S=c1[nH]nc(Cn2nnc3ccccc32)n1-c1ccccc1	32µM	6.3µM	n	n	n	x
NC(=O)[C@@H]1CCCNc2c(I)cc([N+](=O)[O-])cc2C(=O)N[C@@H](CO)C(=O)N[C@@H](Cc2ccc(O)cc2)C(=O)N1	45µM	n	n	n	n	n
COc1ccccc1NC1=C(Cl)C(=O)N(c2ccccc2)C1=O	44.7µM	u	n	u	n	n
Cc1ccc(N=Nc2c(O)[nH]c3ccc(F)cc23)cc1	20µM	n	u	n	n	n
CCCc1cc(=O)[nH]c(SCC(=O)N(Cc2ccccc2)C(C)C)n1	1µM	n	n	u	n	n
OC[C@H]1O[C@H](n2cnc3c(N[C@H]4CCC[C@@H]4O)ncnc32)[C@H](O)[C@@H]1O	n	x	x	x	x	x
Cc1ccc(Nc2nc(NCCO)c3ccccc3n2)cc1C	79µM	n	79µM	n	n	x
CCOC(=O)CSCC(=O)N1CCC(Cc2ccccc2)CC1	n	n	n	n	n	n
COC(=O)C1=C(C(=O)OC)SC(=C2C(=S)C(C)(C)N(C(=O)C3CC3)c3ccccc32)S1	1.6µM	6.3µM	n	8.9µM	7.1µM	n
Oc1c(Br)cc(/C=N/n2c(-c3ccccc3)n[nH]c2=S)c(Br)c1O	1.78µM	x	n	1.78µM	x	u
CCOC(=O)Nc1sc(C)c(C)c1C(=O)OCC	n	n	n	n	n	n
Cc1ccc(-n2c(=O)c3sc4ccccc4c3n(CC(=O)NC3CCCC3)c2=O)cc1C	n	n	x	n	n	n
CCCCOc1ccc(C(=O)NC(=S)Nc2ccc(CN3CCOCC3)cc2)cc1	n	n	n	n	n	n
N#Cc1cccc(-c2nccc(-n3ccnc3)n2)c1	u	x	50.1µM	x	x	x
O=S(=O)(c1ccccc1)c1nc(-c2ccccc2Cl)oc1N1CCCCCC1	u	n	x	n	n	n
Cc1ccc(Nc2nc(CSc3nnc(-c4ccccc4C)n3C)cs2)cc1	32µM	79µM	u	u	n	n
Cc1ccc(S(=O)(=O)c2nc(-c3ccccc3Cl)oc2N2CCN(C)CC2)cc1	x	50µM	x	x	u	n
